Columns and labels:
Test in all cases: log2 ratio of Biotin-Ahx-Ub-VS probe labelling (fragment/DMSO); higher = less target engagement (more negative = stronger competition), active = hit call of the paper (q ≤ 0.05, log2 ratio ≤ -1)
Conditions in all cases: compound concentration: 200 uM; treatment time: 3 h
USP34 = USP34 (UniProt Q70CQ2)
Method in brief: (§1)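 Labelled DUBs from HEK293T lysate were NeutrAvidin-enriched, digested with LysC and trypsin, and run by diaPASEF LC-MS/MS. Before that, each 495 µg sample in Tris/CHAPS/IGEPAL buffer with protease inhibitors was treated in triplicate with fragment at 200 µM or vehicle for 3 h, then with Biotin-Ahx-Ub-VS at 0.5 µM final for 1 h. Values are average log2 ratios of fragment over vehicle by unpaired t-test, based on global-median-normalised Spectronaut label-free quantities from proteins with ≥2 unique peptides.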

USP36 = target: T1, USP36 (UniProt Q9P275)
T1 sequence (whole entry): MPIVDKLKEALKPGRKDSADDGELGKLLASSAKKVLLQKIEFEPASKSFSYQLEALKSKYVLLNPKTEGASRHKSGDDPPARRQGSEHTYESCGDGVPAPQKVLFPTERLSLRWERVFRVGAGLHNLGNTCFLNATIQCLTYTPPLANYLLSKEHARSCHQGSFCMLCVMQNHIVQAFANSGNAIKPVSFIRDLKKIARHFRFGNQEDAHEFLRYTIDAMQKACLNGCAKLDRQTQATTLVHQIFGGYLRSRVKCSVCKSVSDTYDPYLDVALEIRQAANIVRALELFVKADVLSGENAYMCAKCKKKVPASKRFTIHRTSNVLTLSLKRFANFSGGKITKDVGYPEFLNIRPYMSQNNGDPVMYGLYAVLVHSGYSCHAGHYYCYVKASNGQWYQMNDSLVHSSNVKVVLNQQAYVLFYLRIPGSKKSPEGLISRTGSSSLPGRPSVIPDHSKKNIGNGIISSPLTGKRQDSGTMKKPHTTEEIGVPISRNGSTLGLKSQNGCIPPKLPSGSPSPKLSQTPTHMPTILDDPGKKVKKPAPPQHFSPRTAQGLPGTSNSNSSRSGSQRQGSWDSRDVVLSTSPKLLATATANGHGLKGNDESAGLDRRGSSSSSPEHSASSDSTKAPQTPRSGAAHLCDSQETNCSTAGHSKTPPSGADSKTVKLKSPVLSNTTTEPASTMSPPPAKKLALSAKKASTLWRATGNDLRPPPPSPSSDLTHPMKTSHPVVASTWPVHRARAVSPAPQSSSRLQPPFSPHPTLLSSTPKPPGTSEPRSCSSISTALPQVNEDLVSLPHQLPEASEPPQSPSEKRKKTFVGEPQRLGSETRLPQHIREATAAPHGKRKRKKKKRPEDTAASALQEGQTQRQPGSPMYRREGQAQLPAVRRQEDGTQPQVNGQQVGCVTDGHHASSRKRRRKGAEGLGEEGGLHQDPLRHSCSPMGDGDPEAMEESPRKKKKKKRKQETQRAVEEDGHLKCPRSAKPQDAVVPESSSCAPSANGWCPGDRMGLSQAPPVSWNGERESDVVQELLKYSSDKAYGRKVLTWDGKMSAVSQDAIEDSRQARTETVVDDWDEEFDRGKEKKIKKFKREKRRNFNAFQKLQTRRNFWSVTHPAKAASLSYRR
Method in brief: as §1

USP38 = target: T2, USP38 (UniProt Q8NB14)
T2 sequence (whole entry): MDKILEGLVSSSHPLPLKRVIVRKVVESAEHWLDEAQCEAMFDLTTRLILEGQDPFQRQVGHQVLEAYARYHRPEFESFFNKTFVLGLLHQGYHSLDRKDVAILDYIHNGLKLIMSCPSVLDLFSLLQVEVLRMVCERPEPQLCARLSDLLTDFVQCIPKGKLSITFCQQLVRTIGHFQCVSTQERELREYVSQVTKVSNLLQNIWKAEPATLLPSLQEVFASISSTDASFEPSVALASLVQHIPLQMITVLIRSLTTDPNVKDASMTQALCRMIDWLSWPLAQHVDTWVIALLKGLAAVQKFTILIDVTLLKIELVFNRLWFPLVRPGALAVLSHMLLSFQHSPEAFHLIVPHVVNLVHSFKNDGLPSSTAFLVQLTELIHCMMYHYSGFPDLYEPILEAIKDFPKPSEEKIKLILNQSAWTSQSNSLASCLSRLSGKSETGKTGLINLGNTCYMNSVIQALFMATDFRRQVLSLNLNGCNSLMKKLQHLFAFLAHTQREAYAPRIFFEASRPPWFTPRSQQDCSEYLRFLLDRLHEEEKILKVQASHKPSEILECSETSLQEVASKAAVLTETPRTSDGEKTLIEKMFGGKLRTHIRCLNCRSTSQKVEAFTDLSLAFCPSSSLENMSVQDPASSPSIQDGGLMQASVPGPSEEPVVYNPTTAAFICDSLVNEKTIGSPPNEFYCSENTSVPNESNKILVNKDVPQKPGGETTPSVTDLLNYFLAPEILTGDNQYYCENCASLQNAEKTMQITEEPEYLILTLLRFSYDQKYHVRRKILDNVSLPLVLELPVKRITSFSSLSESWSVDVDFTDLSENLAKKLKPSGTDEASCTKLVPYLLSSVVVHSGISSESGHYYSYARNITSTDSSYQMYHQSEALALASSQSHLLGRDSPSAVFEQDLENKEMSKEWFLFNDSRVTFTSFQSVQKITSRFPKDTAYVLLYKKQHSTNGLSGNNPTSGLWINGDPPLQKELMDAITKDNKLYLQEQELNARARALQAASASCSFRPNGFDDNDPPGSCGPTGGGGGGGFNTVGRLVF
Method in brief: as §1

USP39 = target: T3, USP39 (UniProt Q53GS9)
T3 sequence (whole entry): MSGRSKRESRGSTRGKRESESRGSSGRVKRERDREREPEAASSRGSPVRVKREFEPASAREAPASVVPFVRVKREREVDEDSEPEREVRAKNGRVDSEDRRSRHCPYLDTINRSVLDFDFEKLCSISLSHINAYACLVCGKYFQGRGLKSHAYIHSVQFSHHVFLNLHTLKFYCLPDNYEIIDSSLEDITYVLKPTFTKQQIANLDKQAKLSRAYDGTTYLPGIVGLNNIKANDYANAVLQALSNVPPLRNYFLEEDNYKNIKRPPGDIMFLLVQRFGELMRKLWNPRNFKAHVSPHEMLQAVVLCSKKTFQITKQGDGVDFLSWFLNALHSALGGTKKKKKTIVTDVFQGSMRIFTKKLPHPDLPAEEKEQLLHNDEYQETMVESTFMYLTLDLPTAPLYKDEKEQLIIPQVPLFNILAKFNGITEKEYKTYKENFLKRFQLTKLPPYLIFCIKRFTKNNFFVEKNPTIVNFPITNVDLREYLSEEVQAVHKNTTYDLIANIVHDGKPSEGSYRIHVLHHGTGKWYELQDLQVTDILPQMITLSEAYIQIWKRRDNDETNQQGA
Method in brief: as §1

USP4 = target: T4, USP4 (UniProt Q13107)
T4 sequence (whole entry): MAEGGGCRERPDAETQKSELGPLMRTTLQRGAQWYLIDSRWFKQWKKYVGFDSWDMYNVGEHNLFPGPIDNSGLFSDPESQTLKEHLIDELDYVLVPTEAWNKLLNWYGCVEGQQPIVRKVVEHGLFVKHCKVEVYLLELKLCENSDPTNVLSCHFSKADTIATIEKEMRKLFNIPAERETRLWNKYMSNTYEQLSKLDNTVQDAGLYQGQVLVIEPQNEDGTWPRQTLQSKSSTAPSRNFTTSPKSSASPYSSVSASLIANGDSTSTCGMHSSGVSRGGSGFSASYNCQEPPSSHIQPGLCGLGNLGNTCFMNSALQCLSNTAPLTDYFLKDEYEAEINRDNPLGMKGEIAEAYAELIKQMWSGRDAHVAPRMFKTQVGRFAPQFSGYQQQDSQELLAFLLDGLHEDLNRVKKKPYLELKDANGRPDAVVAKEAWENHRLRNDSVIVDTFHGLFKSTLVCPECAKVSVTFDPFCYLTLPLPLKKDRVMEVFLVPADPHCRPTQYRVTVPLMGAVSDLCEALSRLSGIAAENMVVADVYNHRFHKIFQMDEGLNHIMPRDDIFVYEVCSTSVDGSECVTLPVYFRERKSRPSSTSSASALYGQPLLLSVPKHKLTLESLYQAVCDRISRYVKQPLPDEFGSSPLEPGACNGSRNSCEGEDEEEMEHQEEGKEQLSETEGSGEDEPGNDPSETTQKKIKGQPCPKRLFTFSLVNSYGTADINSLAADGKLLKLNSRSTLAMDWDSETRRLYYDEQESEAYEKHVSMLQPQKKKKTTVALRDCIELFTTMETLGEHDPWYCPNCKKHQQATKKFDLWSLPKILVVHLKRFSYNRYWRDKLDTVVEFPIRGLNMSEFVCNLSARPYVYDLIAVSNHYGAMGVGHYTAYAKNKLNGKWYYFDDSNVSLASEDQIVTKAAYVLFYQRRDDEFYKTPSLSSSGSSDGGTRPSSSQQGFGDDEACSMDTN
Method in brief: as §1

Measured: log2 ratio of Biotin-Ahx-Ub-VS probe labelling

Chain of USP34 (Q70CQ2 whole entry, the tested form may be a part): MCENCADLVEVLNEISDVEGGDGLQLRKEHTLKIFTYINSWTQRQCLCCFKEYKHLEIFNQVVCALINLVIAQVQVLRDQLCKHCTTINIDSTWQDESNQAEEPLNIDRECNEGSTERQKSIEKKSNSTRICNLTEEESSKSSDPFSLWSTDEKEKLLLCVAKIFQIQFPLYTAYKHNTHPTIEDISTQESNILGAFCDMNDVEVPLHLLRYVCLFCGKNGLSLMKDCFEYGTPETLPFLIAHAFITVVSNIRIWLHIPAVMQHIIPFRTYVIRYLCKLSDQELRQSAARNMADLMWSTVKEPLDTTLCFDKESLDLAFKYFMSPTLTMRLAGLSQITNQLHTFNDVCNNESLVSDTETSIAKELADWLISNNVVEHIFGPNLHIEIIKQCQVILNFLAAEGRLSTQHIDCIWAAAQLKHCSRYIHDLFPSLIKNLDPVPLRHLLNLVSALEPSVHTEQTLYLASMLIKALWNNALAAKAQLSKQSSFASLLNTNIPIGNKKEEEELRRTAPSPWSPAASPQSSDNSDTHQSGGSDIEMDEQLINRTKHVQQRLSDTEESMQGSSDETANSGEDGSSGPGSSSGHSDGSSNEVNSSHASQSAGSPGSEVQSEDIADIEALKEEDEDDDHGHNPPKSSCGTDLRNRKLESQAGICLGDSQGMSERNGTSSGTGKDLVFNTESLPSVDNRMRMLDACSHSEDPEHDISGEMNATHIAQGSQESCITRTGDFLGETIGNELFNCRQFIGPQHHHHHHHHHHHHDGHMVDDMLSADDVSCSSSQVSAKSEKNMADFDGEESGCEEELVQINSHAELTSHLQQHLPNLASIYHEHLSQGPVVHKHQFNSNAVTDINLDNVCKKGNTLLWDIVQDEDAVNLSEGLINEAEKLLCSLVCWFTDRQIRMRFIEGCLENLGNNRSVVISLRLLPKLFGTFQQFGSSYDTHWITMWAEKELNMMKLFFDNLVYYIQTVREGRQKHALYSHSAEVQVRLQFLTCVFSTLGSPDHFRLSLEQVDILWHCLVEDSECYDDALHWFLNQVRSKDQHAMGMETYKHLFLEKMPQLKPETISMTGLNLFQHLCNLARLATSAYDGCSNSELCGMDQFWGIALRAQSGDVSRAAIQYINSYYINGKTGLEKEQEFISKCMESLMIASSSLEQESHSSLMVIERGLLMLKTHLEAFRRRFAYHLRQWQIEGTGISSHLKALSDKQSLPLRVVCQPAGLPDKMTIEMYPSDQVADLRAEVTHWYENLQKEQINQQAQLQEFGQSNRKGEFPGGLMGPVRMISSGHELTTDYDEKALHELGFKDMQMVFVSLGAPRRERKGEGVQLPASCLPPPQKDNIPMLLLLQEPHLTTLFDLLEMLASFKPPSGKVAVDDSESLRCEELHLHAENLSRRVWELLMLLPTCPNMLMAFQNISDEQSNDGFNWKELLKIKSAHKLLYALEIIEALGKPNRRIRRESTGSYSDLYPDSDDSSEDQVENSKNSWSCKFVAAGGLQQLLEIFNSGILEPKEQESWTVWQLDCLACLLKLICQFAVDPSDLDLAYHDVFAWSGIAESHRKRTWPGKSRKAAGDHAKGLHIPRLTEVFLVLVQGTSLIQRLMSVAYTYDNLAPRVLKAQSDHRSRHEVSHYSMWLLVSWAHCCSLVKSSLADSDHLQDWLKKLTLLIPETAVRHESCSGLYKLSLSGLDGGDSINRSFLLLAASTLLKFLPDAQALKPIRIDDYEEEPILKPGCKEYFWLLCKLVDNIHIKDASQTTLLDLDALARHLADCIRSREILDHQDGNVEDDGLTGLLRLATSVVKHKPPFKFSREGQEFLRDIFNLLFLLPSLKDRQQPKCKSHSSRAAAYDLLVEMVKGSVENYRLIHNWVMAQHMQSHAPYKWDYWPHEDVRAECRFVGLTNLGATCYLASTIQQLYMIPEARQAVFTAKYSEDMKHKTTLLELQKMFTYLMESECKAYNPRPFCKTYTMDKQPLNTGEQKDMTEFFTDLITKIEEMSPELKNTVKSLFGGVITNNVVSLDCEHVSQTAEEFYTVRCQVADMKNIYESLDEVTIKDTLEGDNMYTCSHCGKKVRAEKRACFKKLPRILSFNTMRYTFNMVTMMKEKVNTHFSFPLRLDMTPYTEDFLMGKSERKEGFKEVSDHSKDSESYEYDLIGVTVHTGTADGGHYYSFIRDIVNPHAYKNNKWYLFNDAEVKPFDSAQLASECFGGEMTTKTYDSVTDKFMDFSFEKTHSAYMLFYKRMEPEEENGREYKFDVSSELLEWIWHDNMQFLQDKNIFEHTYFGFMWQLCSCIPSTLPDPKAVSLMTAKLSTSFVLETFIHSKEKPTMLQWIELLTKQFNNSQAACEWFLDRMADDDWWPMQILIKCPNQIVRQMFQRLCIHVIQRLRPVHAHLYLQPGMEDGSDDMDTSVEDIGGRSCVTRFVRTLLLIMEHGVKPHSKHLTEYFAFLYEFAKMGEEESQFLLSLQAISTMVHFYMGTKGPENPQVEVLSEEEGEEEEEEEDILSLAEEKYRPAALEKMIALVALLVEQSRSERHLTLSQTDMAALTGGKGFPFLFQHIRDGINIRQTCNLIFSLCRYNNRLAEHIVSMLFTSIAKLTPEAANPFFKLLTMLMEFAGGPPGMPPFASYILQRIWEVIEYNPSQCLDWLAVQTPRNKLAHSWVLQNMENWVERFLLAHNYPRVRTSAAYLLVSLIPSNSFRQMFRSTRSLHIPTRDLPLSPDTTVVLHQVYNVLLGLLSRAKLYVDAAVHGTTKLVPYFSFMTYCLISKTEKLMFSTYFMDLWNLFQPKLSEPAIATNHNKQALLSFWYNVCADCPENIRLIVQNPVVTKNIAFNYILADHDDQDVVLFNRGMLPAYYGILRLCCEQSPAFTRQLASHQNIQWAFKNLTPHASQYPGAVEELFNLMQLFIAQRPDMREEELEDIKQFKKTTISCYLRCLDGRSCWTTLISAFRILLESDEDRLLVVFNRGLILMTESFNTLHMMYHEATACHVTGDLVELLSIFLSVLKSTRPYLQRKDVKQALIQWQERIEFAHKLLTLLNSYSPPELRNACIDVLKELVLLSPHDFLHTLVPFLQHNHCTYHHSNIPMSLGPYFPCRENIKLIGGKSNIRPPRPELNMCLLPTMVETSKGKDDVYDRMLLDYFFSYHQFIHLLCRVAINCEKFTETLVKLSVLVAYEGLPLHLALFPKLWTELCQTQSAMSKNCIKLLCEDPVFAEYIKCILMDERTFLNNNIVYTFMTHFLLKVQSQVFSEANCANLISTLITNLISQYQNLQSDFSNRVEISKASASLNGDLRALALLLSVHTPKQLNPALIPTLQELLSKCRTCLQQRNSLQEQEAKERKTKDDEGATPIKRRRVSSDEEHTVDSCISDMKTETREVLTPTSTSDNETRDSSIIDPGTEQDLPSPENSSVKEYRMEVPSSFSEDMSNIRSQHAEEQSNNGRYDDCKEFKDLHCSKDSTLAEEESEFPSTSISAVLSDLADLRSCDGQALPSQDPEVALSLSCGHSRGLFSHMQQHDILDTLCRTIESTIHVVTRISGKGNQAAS

O=C(CCl)N(C1CCCC1)C1CCS(=O)(=O)C1 (stereo not given)
inactive: USP34 -0.0865 | USP36 -0.298 | USP38 -0.0626 | USP39 0.151 | USP4 0.0894
